Sampled rows, rich in hits. Any-hit rate of the full collection: about 6.8%.
Abs 340nm – compound absorbs light at 340 nm; compound absorbance at 340 nm, fold over control; fold change at 10 µM; 65,000 tested, under 10 active; AID 708;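 active = at 10 µM dose, initial 340 nm absorbance at least 2 fold that of control wells; inactive = change under 2 fold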;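 also: initial absorbance extrapolated from kinetic A340 decline of NADH oxidation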
DPM-DC inhibit – blocks S. pneumoniae diphosphomevalonate decarboxylase; calls only at 10 µM; purified DPM-DC, PK/LDH coupled NADH fluorescence; actives 0.49% (n = 65,000);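 active = the 320 compounds with the highest percent inhibition in the single-dose primary screen, excluding strongly autofluorescent ones, cut at about 32% in these data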;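 also: kinetic rate of NADH fluorescence loss reporting ADP formed by the decarboxylase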
MK inhibit – S. pneumoniae mevalonate kinase inhibition; purified MK, PK/LDH-coupled NADH absorbance 340 nm; AID 555; inhibition, % at 10 µM; actives 0.48% (n = 65,000);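 active = ranked among the strongest by inhibition in the single 10 µM screen, a fixed top-ranked set picked for dose follow-up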
PMK inhibit – blocks S. pneumoniae phosphomevalonate kinase | purified PMK, PK/LDH-coupled NADH absorbance 340 nm | inhibition, % at 10 µM | actives 0.49% (n = 65,000);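 active = top-ranked compounds by inhibition in the single 10 µM screen, taking a fixed number of the strongest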;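 also: 0% = full reaction with DMSO carrier and 100% = background rate without enzyme reaction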
NADH enzymes – inhibitors of enzymes used to reach an NAD/NADH endpoint. AID 774. coupled PK/LDH NADH assays, four targets. actives 0.02% (n = 65,000). IC50, µM (titrated, usually from 10 µM), for the others: at the highest dose inhibition;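 active = single-dose screening hits from any of four coupled enzyme assays that gave an IC50 when retested across doses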;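 also: the DPM-DC format reads NADH fluorescence rather than 340 nm absorbance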
Fluor 339 460 – intrinsic fluorescence of library compounds, ex339/em460 – biochemical, MLSMR library, data from DPM-DC assay, artefact control, profiling panel | actives 5.5% (n = 65,000) | compound autofluorescence, ex339/em460 nm, NADH buffer; stronger effect = higher value; 1 = no-compound wells, NADH background | AID 709 | fluorescence fold increase at 10 µM;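 active = at 10 µM, mean starting fluorescence two-fold or more over control wells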;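 also: signal is the first read of a kinetic run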
The depositor's hits bear a star; i = inactive; / = no result given; + = active, no number.

SMILES | Abs 340nm | DPM-DC inhibit | MK inhibit | PMK inhibit | NADH enzymes | Fluor 339 460
CCC(=O)Oc1ccc2c(C)c(Cl)c(=O)oc2c1 | 1.06 | / | 1.0 | 0.0 | 1.0% | 2.18*
Cc1cccc(NC(=O)C2CCN(c3nccc(C)n3)CC2)c1 | 1.06 | i | 0.0 | 8.0 | 6.0% | 1.48
Cc1ccc2nc3c(cc(C(=O)NCc4ccccc4)c(=N)n3CCCn3ccnc3)c(=O)n2c1 | 1.06 | / | 0.0 | 6.0 | 3.0% | 3.83*
Cc1ccc(CN2CCN(C(=O)C3CCC3)CC2)cc1 | 1.01 | i | 8.0 | + | 6.0% | 1.02
CCc1cc2c(=O)c(Oc3ccccc3F)c(C)oc2c(CN(C)C)c1O | 1.19 | / | 2.0 | 23.0 | 13.0% | 2.22*
COc1ccc(OC)c(S(=O)(=O)NCCc2ccccc2)c1 | 1 | i | 11.0 | 4.0 | 6.0% | 1.14
Cn1c(CC(=O)Nc2ccccc2)nnc1SCCOc1ccccc1 | 1.03 | i | 11.0 | 4.0 | 5.0% | 1.13
O=c1c2cc(N3CCOCC3)ccc2[nH]c(=S)n1CCCN1CCN(c2ccccc2F)CC1 | 1.05 | + | 3.0 | 11.0 | 19.0% | 3.54*
O=C(Nc1ccc(N2CCN(C(=O)c3ccco3)CC2)c(Cl)c1)c1c(F)c(F)c(F)c(F)c1F | 1.03 | i | 6.0 | 6.0 | 4.0% | 1.13
O=C(NC1CCCC1)c1ccc2nc(-c3ccco3)c(-c3ccco3)nc2c1 | 1.02 | i | 20.0 | 19.0 | 17.0% | 2.9*
O=C(NCc1ccc2c(c1)OCO2)c1cc2n(n1)C(C(F)(F)F)CC(c1ccc3c(c1)OCO3)N2 (centres undefined) | 0.96 | i | 0.0 | 25.0* | 4.0% | 1
COc1ccc(N2CCN(C(=O)c3cn(C4CCCC4)c(=O)c4c3c3ccccc3n4C)CC2)cc1 | 1.04 | i | 5.0 | 16.0 | 7.0% | 1.28
CCOc1cccc(C2c3c(oc4cc(C)c(C)cc4c3=O)C(=O)N2CCCN(C)C)c1 (centres undefined) | 1.09 | i | 9.0 | 9.0 | 8.0% | 1.11
CCOC(=O)c1[nH]c2ccc(OC)cc2c1NC(=O)C(C)N1CCC2(CC1)OCCO2 (centres undefined) | 1.06 | / | 9.0 | 6.0 | 8.0% | 3.8*
Cc1cc2n(n1)C(c1ccccc1)Nc1ccccc1-2 (centres undefined) | 1.02 | i | 2.0 | 21.0 | 7.0% | 2.01*
Cc1oc2c(CN3CCCC3)c(O)ccc2c(=O)c1-c1ccc(Br)cc1 | 1.13 | / | 7.0 | 12.0 | 10.0% | 3.78*
COc1ccccc1-c1cc(C(F)(F)F)nc(S(=O)(=O)CCCC(=O)N2CCOCC2)n1 | 1.1 | i | 2.0 | 3.0 | 8.0% | 1.4
O=C1CN(C(=O)COC(=O)CCC(=O)c2ccc3c(c2)OCCO3)c2ccccc2N1 | 1 | i | 0.0 | 16.0 | 5.0% | 1.24
Cc1ccc(Cc2c(C)nc3c(C(=O)O)cnn3c2C)cc1 | 0.99 | i | 3.0 | 16.0 | 5.0% | 1.63
Cc1nn2c(N3CCCC3)cc(C(C)C)nc2c1-c1ccccc1 | 1 | i | 6.0 | 6.0 | 5.0% | 2.14*
COc1cc(CN2CCC(C(=O)NC3CCCC3)CC2)ccc1O | 1 | / | 5.0 | 7.0 | 3.0% | 2.04*
Cc1ccccc1Nc1cc2ccccc2c(=O)[nH]1 | 1.01 | / | 0.0 | 4.0 | 13.0% | 2.75*
Cc1ccc(S(=O)(=O)NC(=O)c2cc(C)n(CCCn3ccnc3)c2C)cc1 | 0.97 | i | 0.0 | 17.0 | 4.0% | 1.04
CCOC(=O)c1ccc(CNC(=O)c2cc3cccc(OC)c3oc2=O)o1 | 1.02 | i | 2.0 | 10.0 | 4.0% | 1.46
O=C(Nc1ccon1)c1cnc2sccn2c1=O | 1.13 | i | 5.0 | 0.0 | 8.0% | 3.22*
SMILES | Abs 340nm | DPM-DC inhibit | MK inhibit | PMK inhibit | NADH enzymes | Fluor 339 460
Nc1nncn1C(=O)CCCOc1ccc(Cl)cc1Cl | 1.07 | i | 14.0 | 5.0 | 6.0% | 1.09
COc1ccc(CCNC(=O)c2ccc3nc(-c4ccco4)c(-c4ccco4)nc3c2)cc1OC | 1.02 | i | 27.0 | 15.0 | 19.0% | 2.42*
Clc1cc(Br)ccc1OCCOCCN1CCOCC1 | 1.02 | i | 44.0* | 1.0 | 15.0% | 1.11
Cc1ccsc1C(C(=O)NC1CCCCC1)N(C(=O)c1csnn1)C1CC1 (centres undefined) | 0.98 | i | 10.0 | 13.0 | 8.0% | 1
O=C(Nc1nc(NC(=O)c2ccco2)n(-c2ccccc2)n1)c1ccccc1 | 1.06 | / | 0.0 | 1.0 | 1.0% | 2.38*
CCOc1ccc2nc(N3CCOCC3)nc(C)c2c1 | 1.06 | / | 5.0 | 4.0 | 5.0% | 3.84*
O=C(Nc1ccc(N2CCOCC2)cc1)Nc1ccc2nc(-c3ccco3)c(-c3ccco3)nc2c1 | 1.02 | i | 3.0 | 0.0 | 3.0% | 1.06
COC(=O)c1ccsc1NC(=O)CN1C(=O)CCC1=O | 0.99 | i | 9.0 | 3.0 | 1.0% | 1.01
CCCCc1cc(=O)oc2cc(OCC(=O)N(CC)CC)c(Cl)cc12 | 1.03 | i | 8.0 | 16.0 | 5.0% | 1.52
CSc1nsc(SC)c1NC(=O)OCC1CCCO1 (centres undefined) | 0.99 | i | 4.0 | 11.0 | 5.0% | 1.12
Cc1nn(C)c(C)c1S(=O)(=O)N(CC(=O)NCCN1CCOCC1)c1ccc(C(C)C)cc1 | 1.05 | i | 0.0 | 7.0 | 2.0% | 1.07
CCC(Sc1nncn1C)C(=O)Nc1ccccc1OC (centres undefined) | 1.02 | i | 8.0 | 9.0 | 6.0% | 1.05
Cc1ncsc1CCSc1nc2ccccc2c(=O)n1C | 1.05 | i | 1.0 | 8.0 | 3.0% | 1.1
COc1ccc(-c2cc(C(=O)OCC(=O)N3CCCC3)c3ccccc3n2)cc1 | 1.03 | i | 0.0 | 19.0 | 17.0% | 2.9*
CCOC(=O)CSc1nc2cc(OCC)ccc2cc1C#N | 1.05 | i | 9.0 | 8.0 | 13.0% | 2.62*
COc1ccc(-c2nnc(Nc3nc4c(OC)cccc4s3)o2)cc1 | 1.23 | i | 0.0 | 12.0 | 8.0% | 1.97
Cc1ccc(-c2nc(-c3cccnc3)no2)cc1 | 1.04 | i | 6.0 | 3.0 | 7.0% | 1.12
COc1cc(OC)cc(-c2cc3nc4c(c(N5CCN(c6ncccn6)CC5)n3n2)CCCC4)c1 | 1 | i | 8.0 | 11.0 | 6.0% | 3.75*
O=C(c1cccs1)c1ccc(-c2cccs2)s1 | 1.05 | i | 8.0 | 14.0 | 18.0% | 2.37*
O=S(=O)(c1ccccc1)c1nc(-c2cccs2)oc1NCC1CCCO1 (centres undefined) | 1.06 | i | 0.0 | 5.0 | 3.0% | 1.12
C=C(CC)C(=O)c1ccc(OCC(=O)O)c(Cl)c1Cl | 0.98 | i | 8.0 | 5.0 | 2.0% | 1.02
O=C(C1CCCN(S(=O)(=O)c2cnc[nH]2)C1)N1CC(=O)N(CCc2ccccc2)C(=O)C1 (centres undefined) | 1 | i | 2.0 | 5.0 | 1.0% | 1.02
CCN1CCc2c(C#N)c(N3CCOCC3)nc(NCCO)c2C1 | 1.05 | i | 10.0 | 4.0 | 9.0% | 1.67
COc1ccccc1-c1c(C)oc2c(CN3CCN(CCO)CC3)c(O)ccc2c1=O | 1.13 | / | 2.0 | 0.0 | 1.0% | 3.92*
COc1nc(-c2ccccc2)cc(-c2ccc(OC)c(OC)c2)n1 | 1.17 | / | 0.0 | 0.0 | 0.0% | 2.17*

Compound activity as filed in PubChem BioAssay.
